Among the data in PubChem BioAssay AID2284191 (EPA ToxCast) are AC50 values, retold here.

A word on the AC50: it is the concentration giving half of the maximal activity seen.

Calls of active or inactive are those of the source. The calls were made as follows: active = hit-call score of the fitted dose curve at least 0.9, where 1 is the maximum; inactive = score below 0.9.

Sequence of human Serotonin Receptor 5-HT5A Agonism, HTR5A (gene 3361) (P47898 whole entry, looked up): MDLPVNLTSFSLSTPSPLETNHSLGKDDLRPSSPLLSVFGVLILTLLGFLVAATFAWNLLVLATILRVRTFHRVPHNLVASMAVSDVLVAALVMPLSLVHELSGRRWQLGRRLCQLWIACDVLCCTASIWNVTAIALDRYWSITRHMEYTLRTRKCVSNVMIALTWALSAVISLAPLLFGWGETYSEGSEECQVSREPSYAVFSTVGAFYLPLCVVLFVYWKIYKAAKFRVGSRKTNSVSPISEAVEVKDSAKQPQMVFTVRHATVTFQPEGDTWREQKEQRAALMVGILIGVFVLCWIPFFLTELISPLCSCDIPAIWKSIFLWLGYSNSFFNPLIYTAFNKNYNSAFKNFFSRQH

The target in the experiment is human Serotonin Receptor 5-HT5A Agonism, HTR5A (gene 3361) (UniProt P47898). Put plainly: ERF_FR_GPCR_hHTR5A: Eurofins (ERF) G Protein-Coupled Receptor (GPCR) Radioligand Binding LeadHunter Assay for human Serotonin Receptor 5-HT5A Agonism. The procedure:
ERF_FR_GPCR_hHTR5A is a biochemical, single-readout assay that uses extracted gene-proteins in a cell-free assay. Measurements were taken 2 hour after chemical dosing in a 96-well plate. See 5-HT5A Human Serotonin GPCR Binding (Agonist Radioligand) Assay, Cerep.ERF_FR_GPCR_hHTR5A is an assay component calculated from the ERF_FR_GPCR_hHTR5A assay. It is designed to measure radioligand binding using a type of binding reporter as detected by scintillation counting with radiometry technology.Data from the assay component ERF_FR_GPCR_hHTR5A was analyzed at the assay endpoint, ERF_FR_GPCR_hHTR5A, in the positive analysis fitting direction relative to DMSO as the negative control and baseline of activity. Using a type of binding reporter, gain-of-signal activity can be used to understand changes in binding as they relate to gene HTR5A. To generalize the intended target to other relatable targets, this assay endpoint is annotated to the gpcr intended target family, where the subfamily is serotonin.
Human cells are incubated for 120 minutes at 37 C with [3H]LSD ligand (1.5 nM) and serotonin as control inhibitor. Test Sample Requirements: Minimum for 1) Screen: 60 ul of 10 mM stock -OR- 1 mg (pre-weighed) for 10 uM final testing. 2) Dose Response: 90 ul of 10 mM stock -OR- 1 mg (pre-weighed) for a top concentration at 10 uM.
Take `O=C(/C=C/c1ccc(O)cc1)CC(=O)/C=C/c1ccc(O)cc1`: the half-maximal activity concentration (AC50) was 1680 nM (active).
